An excerpt weighted towards active compounds, which were near 3.3% of everything screened.
BRCT inh green: BRCA1 BRCT-phosphoprotein interaction inhibition; P38398; BRCA1 BRCT-phosphopeptide binding, green fluorescence polarization; Potency, µM (series often up to 76.9 µM), without a hit: top-dose activity change, negative = inhibition, hits mostly inhibitors; 75,000 compounds, 0.05% hits;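 further: potency means the concentration at half of the fitted maximal effect; plate controls were peptide without protein for full effect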
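Compounds were incubated for 12 min at room temperature with a complex of 100 nM fluorescein-tagged pBACH1 decapeptide and 250 nM His-tagged BRCT protein. Buffer was phosphate pH 7.3 with EDTA, DTT and Tween 20. Disruption of binding lowers the polarization signal.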
BRCT inh red: BRCT-phosphoprotein interaction inhibition (red fluorophore) | AID 892 | BRCT-phosphopeptide binding, red fluorescence polarization | P38398 | 75,000 compounds, 0.03% hits | Potency, µM (doses to about 76.9 µM), without a hit: top-dose activity change, negative = inhibition, usual class: inhibitors; further: on the % scale 0 is the no-effect control and ±100 the full control effect
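Fluorescence polarization: 100 nM His-tagged BRCA1 BRCT with 100 nM TAMRA-labelled phospho-BACH1 decapeptide, phosphate buffer pH 7.3 with 150 mM NaCl, DTT, 0.01% Tween 20; 12 min RT. Binding inhibition seen as FP decrease.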
YjeE inh: inhibitors of E. coli YjeE (TsaE) | 71,000 compounds, 0.05% hits | AID 605 | P0AF67 | Potency, µM | purified YjeE enzyme, qHTS inhibition assay
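Fluorescence polarization of a BODIPY Texas Red–ADP probe (2 uM) bound to purified YjeE (10 uM) was read after 15 min room-temperature incubation with compounds. Loss of polarization marks inhibitors; ADP serves as titrated control.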
TSHR ag: TSH receptor (human) agonism. P16473. Potency, µM (top dose mostly 57.1 µM), inactives show at the highest dose activation, usual class: activators. HEK293-CNG-TSHR cells (CNG channel as cAMP sensor), membrane potential dye, cAMP. 73,000 compounds, 0.48% hits; active means well fitted activation curve with a large enough effect in the main read-out, with a control signal flat, not every such curve was filed as active; inconclusive means small, poorly fitted or top-dose-only effect, or a change in a side signal; inactive means no such curve, though single readings can be large or run the other way; % of control where 0% means no effect;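 further: the control signal comes from parental cells without the receptor; potency means the concentration at half of the fitted maximal effect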
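HEK 293 cells stably expressing TSHR and a cAMP-gated CNG channel; parental CNG-only cells as counterscreen. Cells preloaded 60 min with membrane potential dye plus 100 uM RO 20-1724, then compound 30 min; fluorescence read at 590 nm.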
Hsp90 Hop PPI: changes Hsp90-Hop TPR2A binding signal, up or down | AlphaScreen TPR2A-His6 binding biotin-Hsp90 C-terminal peptide | Potency, µM (titrated, usually from 57 µM), for the others: top-dose activity change, negative = inhibition | 71,000 compounds, 0.44% hits | AID 595; active means well fitted curve in either direction with a large enough effect; inconclusive means small, poorly fitted or top-dose-only effect, or another doubt; further: potency means the concentration at half of the fitted maximal effect; on the % scale 0 is the no-effect control and ±100 the full control effect
HEK293 cAMP ctrl: raises cAMP in parental HEK293 cells, TSHR agonist counter-screen; Potency, µM (doses to about 57.1 µM), for inactives: at the top dose activation, actives largely listed as activators; 73,000 compounds, 2.5% hits; parental HEK293 CNG cAMP sensor, membrane potential fluorescence; further: potency means the concentration at half of the fitted maximal effect; % of control where 0% means no effect; nearly all actives have a fitted effect of over 55% in size
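Parental HEK 293 cells stably expressing a modified CNG channel (no TSHR) report cAMP rise as membrane depolarization. Membrane potential dye with 100 uM RO 20-1724 was loaded for 60 min at room temperature, then compound added for 30 min; fluorescence read at 590 nm.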
* marks the source's active call; other numbers are inactive results; i = inactive; ? = inconclusive; · = no result given; [ ] = dose if it differs, or a comment. Unless noted, the call rests on the fitted dose curve; in most records, active means well fitted curve in the direction sought with a large enough effect; inconclusive means small, poorly fitted or top-dose-only effect, or another doubt; inactive means no such curve, though single readings can be large; an effect the other way counts as inactive or inconclusive.

SMILES	BRCT inh green	BRCT inh red	YjeE inh	TSHR ag	Hsp90 Hop PPI	HEK293 cAMP ctrl
COCCn1c(=O)cnc2cnc(Oc3ccccc3)nc21	-1%	2%	i	0%	-6%	27%
CCOC(=O)C[C@@H](C(=O)OCC)[C@@H]1CCCCC1=O	0%[15.4 µM]	-1%[15.4 µM]	·	6%[11.4 µM]	·	0%[11.4 µM]
N#CCCn1c(=O)c(CCc2ccccc2)nc2cnc(Oc3ccccc3)nc21	-1%	0%	i	?	-3%	?
CS(=O)(=O)N1CCC2(CC1)CN(Cc1ccc(C#N)cc1)C2	-2%	0%	i	0%	-2%	-5%
N#CCSc1nnc(Cc2cccc3ccccc23)n1C1CCCCC1	2%	2%	i	?	-5%	16µM*
Cc1nc2cnc(Oc3ccccc3)nc2n(Cc2cccs2)c1=O	1%	0%	i	?	-8%	16µM*
COc1ccccc1CNc1cc(-c2ccccc2OC)ncn1	-5%	2%	i	?	7%	16µM*
Cc1cc(C)n(-c2nc(NCCO)c3c4c(sc3n2)CCCC4)n1	1%	-1%	i	16%	-6%	17%
CCOC(=O)C1CCCN(C(=O)c2cnn3c(C(F)F)cc(-c4ccc(C)cc4)nc23)C1 (configuration not stated)	1%	-2%	i	?	11%	7.9µM*
Cc1ccc(Cl)cc1N1CCN(C(c2cccnc2)c2nnnn2C2CCCCC2)CC1 (configuration not stated)	-1%	-1%	i	3%	-2%	26%
CCC1(C)Cc2ccccc2/C(=C/C(=O)N2CCCCC2)N1 (configuration not stated)	0%	0%	i	?	-14%	16µM*
CCC(C)(C)NC(=O)C(c1ccncc1)N(Cc1cccs1)C(=O)Cn1nnc2ccccc21 (configuration not stated)	0%	-1%	i	?	0%	20µM*
COc1cccc(N(C(=O)c2cccs2)c2nc3ccccc3s2)c1	-3%	-2%	i	?	1%	13µM*
N#Cc1cccc(-c2nc3cnc(Oc4cccc(Cl)c4)nc3n(C3CC3)c2=O)c1	1%	0%	i	-2%	-5%	-7%
CN1CCN(c2ncc3nc(-c4cn(C)c5ccccc45)c(=O)n(CCC#N)c3n2)CC1	9%	1%	i	?	?	-37%
COC1=CC(=O)C[C@@H](C)[C@@]12Oc1c(Cl)c(OC)cc(OC)c1C2=O	·	·	i	·	-3%	1%
CCCCC[C@H](CC(=O)NO)C(=O)N[C@@H](C(=O)N1CCC[C@H]1CO)C(C)C	-5%	-2%	i	5%	?	11%
CCc1cc2cc(C(=O)N3CCN(Cc4ccccc4)CC3)sc2s1	1%	0%	i	?	3%	32µM*
COC(=O)[C@@]1(Cc2ccc(OC)cc2)[C@H]2c3cc(C(=O)N(C)C)n(Cc4ccc(C)c(F)c4F)c3C[C@H]2CN1C(=O)c1ccccc1	-3%	-2%	i	?	-17%	2.5µM*
Cc1ccc(OCC(O)Cn2c(=N)n(CCN3CCOCC3)c3ccccc32)cc1 (configuration not stated)	-1%	-2%	i	?	-3%	20µM*
C/C(CCN1CCCc2nc(C)c(C)cc21)=N\OC[C@@H](O)[C@@H]1O[C@@H]2OC(C)(C)O[C@@H]2[C@H]1O	0%[15.4 µM]	1%[15.4 µM]	·	2%[11.4 µM]	·	3%[11.4 µM]
COc1cccc(Cn2c(=O)c(C)nc3cnc(OCc4ccccc4)nc32)c1	0%	0%	i	?	4%	16µM*
CCCCN(C)c1nc(-c2ccco2)c2c(c1C#N)CC(C)(C)OC2	0%	-1%	i	53%	25µM*	26%
CC(C)=CCC/C(C)=C/CO/N=C1/C[C@@H](O)[C@@H](O)[C@@H]2[C@@H]3C(=O)N(Cc4ccc5c(c4)OCO5)C(=O)[C@H]3CC[C@H]12	0%[15.4 µM]	-1%[15.4 µM]	·	-7%[11.4 µM]	·	9%[11.4 µM]
Cc1ccc(CC(=O)N2CCC(c3nc4c(nnn4Cc4ccccc4)c(=O)[nH]3)CC2)cc1	1%	0%	i	1%	-6%[2.3 µM]	8%

Compound activity deposited in PubChem by National Center for Advancing Translational Sciences (NCATS).
